These results are taken from PubChem BioAssay.

Assay [1] is described as follows: rapamycin-like changes in RPL19A-GFP expression – cell-based, S. cerevisiae, multiplex flow cytometry, primary screen (AID 1862; in the data active = percent of DMSO control GFP below about 86%;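 note: lower values mimic rapamycin by blocking the RPL19A rise seen in DMSO cells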). The note with it: S. cerevisiae RPL19A-GFP strain, flow cytometry fluorescence, 3 h; at 10 µM; stronger effect = lower value.
Assay [2] is described as follows: TOR pathway GLN3 branch reporter MEP2-GFP changes – S. cerevisiae, multiplex flow cytometry, primary screen (AID 1867;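 active = GFP response, as percent of the DMSO control, above the screen-wide mean plus 3 SD, about 139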;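 note: median GFP channel fluorescence of barcode-gated MEP2-GFP cells measured by flow cytometry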). The note with it: S. cerevisiae MEP2-GFP strain, 3 h, at 10 µM, stronger effect = higher value, 100% means same as DMSO wells. (In general: Flow cytometry measures light scatter and fluorescence of single cells or particles in a stream.)
Assay [3] can be described thus: TOR pathway RTG branch CIT2 reporter changes – S. cerevisiae, GFP fusion, multiplex flow cytometry, primary screen (AID 1870;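 active = percent response above a set limit, the screen-wide mean plus 3 SD, cut at about 130% in these data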;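 note: barcoded CIT2-GFP strain pooled with four other GFP strains with rapamycin as positive control; median GFP fluorescence per well over plate mean of DMSO wells so 100% = DMSO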). Conditions: S. cerevisiae CIT2-GFP expression, 3 h, at 10 µM, stronger effect = higher value.
Assay [4] in a line: TOR pathway LAP4-GFP level changes – S. cerevisiae, multiplex flow cytometry, primary screen (AID 1873). The note with it: S. cerevisiae LAP4-GFP expression, 3 h, at 10 µM, stronger effect = higher value.
Assay [5] in a line: yeast AGP1-GFP level changes, GLN3 branch – cell-based, multiplex flow cytometry, S. cerevisiae, primary screen (AID 1887;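 active = GFP signal above the screen-wide mean plus 3 SD, that is over about 124.5% of the solvent control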;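 note: AGP1-GFP fusion strain of S. cerevisiae within a five-strain barcoded multiplex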). The note with it: 3 h, at 10 µM, stronger effect = higher value.
Assay [6] can be described thus: reduced mouse 2C T cell binding to pMHC/ICAM-1 vesicles – MLPCN validation set, flow cytometry, LFA-1/ICAM-1 modulator project, pilot screen (AID 2523;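 active = response below a set limit, under 55% cells CD8-positive and vesicle-bound, and CD8 cells' 90th-percentile brightness under 279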;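 for vesicle binding response: mean PE anti-B7-1 fluorescence of CD8+ cells relative to row control; 100% = QL9-loaded vesicles with DMSO vehicle in the same plate row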). Conditions: 2C mouse CD8+ T cells, at 7 µM, stronger effect = lower value; double positive events: measured here: CD8+/vesicle+ event percentage.
For assay [7], the target named is Integrin beta-1 (Homo sapiens) + Integrin alpha-4 (Homo sapiens) (UniProt P13612+P05556). Kind of assay: alpha4beta1 integrin LIBS antibody binding reduction – U937 cells, HUTS-21 mAb, flow cytometry, validation set, VLA-4 allosteric modulator project, pilot screen (AID 2674;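 active = inhibition above 50%, about 3 SD of the validation set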;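 note: antibody binding induced by the VLA-4 ligand LDV present at three times its Kd; 0% = LDV ligand with antibody and no compound and 100% = antibody without LDV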). Conditions: HUTS-21 LIBS mAb binding, at 6.7 µM, stronger effect = higher value, binding induced by LDV ligand.

A short description of assay [8]: calorie-restriction mimetic ROS inhibitors, yeast – validation compound set, pilot screen (AID 2706;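 active = superoxide response below 65% of plate, a cut near 3 SD across the whole screen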;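 note: yeast exposed to compound for one week at 30 degrees C before staining; 100% = mean of all compound wells on the same plate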). Conditions: S. cerevisiae aging, superoxide DHE fluorescence; at 10 µM; stronger effect = lower value.
Assay [9] addresses Beta-adrenergic receptor kinase 1 (Homo sapiens) (UniProt P25098). In words: GRK2 binders displacing RNA aptamer, biochemical, validation, human GRK2, bead flow cytometry (AID 488806;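 active = aptamer binding inhibition above 30%, about 3 SD of noise from non-fluorescent compounds; inactive = inhibition at or below 30%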). Conditions: bead-bound GRK2, FAM-aptamer displacement, at 10 µM, stronger effect = higher value.
The target in assay [10] is Beta-2 adrenergic receptor (Homo sapiens) (UniProt P07550). Kind of assay: agonist-induced loss of surface beta2AR – cell-based, FAP fluorogen, flow cytometry, validation set, pilot screen (AID 504459;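 active = percent response above 42, roughly 3 SD of non-fluorescent test compounds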;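 note: agonist-driven loss of surface beta2AR via internalization measured by FAP dye flow cytometry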). The note with it: Am2.2-beta2AR cells, at 10 µM, stronger effect = higher value.
Assay [11] addresses AP-2 complex subunit beta (Homo sapiens) (UniProt P63010). In words: beta-arrestin/AP2 interaction blockers – biochemical, validation set, GST-AP2 beads, flow cytometry, pilot screen (AID 504541;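 active = inhibition above 54%, about 3 SD of non-fluorescent compounds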;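 note: AP2 carries R879A mutation and is captured from E. coli lysate; bead-bound FITC arrestin peptide fluorescence measuring arrestin peptide binding to AP2; 0% = DMSO wells and 100% = excess unlabeled arrestin peptide control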). Conditions: FITC arrestin peptide, at 10 µM, stronger effect = higher value, AP2 beta2 appendage fragment, R879A mutant.
Assay [12] is described as follows: cytosolic pH regulators acting via V-ATPase – S. cerevisiae, pHLuorin, HTS validation (AID 504600; in the data active = response above about 15%;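 note: plate controls were DMSO for no effect and reference compound for full effect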). The note with it: V-ATPase proton transport, at 10 µM, stronger effect = higher value.
In assay [13] the test system is anti-desmoglein-3 scFv antibody binding to human DSG3. Kind of assay: blockers of pathogenic pemphigus antibody–desmoglein-3 binding – biochemical, validation compound set, bead-based, flow cytometry, pilot screen (AID 588368;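 active = binding below the plate cutoff, the plate median minus 3 SD, with a reading above zero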;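 note: signal is the median channel fluorescence of bead-bound GFP antibody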). The note with it: Protein G beads, DSG3-Fc, scFv-GFP binding, at 10 µM, stronger effect = lower value.
A short description of assay [14]: Nile Red efflux blockade in pump-expressing yeast – validation compound set, multiplex, phenotypic, pilot screen (AID 588506;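 active = efflux inhibition above 0.42, the validation set average plus 4 SD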;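 note: Nile Red retained in cells so higher fluorescence means more efflux inhibition; 0 = negative control wells and 1 = enniatin B 25 µM full block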). Conditions: S. cerevisiae pump-expressing triplex, Nile Red efflux flow cytometry; at 10 µM; stronger effect = higher value; the pumps come from Candida albicans.
Assay [15] concerns the target ATP-binding cassette sub-family B member 6 (Homo sapiens) (UniProt Q9NP58). In words: blockers of ABCB6-driven porphyrin uptake – K562-ABCB6 cells, flow cytometry, validation set, pilot screen (AID 588550;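 active = inhibition above the screen-wide mean plus 3 SD, about 51%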;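 note: 0% = DMSO wells and 100% = benzethonium chloride 70 µM positive control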). Conditions: K562-ABCB6 porphyrin accumulation, 1 h, at 10 µM, stronger effect = higher value.
A short description of assay [16]: AML differentiation inducers, ER-HoxA9 marrow cells – cell-based, GFP/MAC1 double positive, flow cytometry, validation set, primary screen (AID 588685;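 active = differentiation response of at least 50%, scaled between solvent and reference control, from cells with both markers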;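 note: compound exposure lasts four days before antibody staining and flow analysis; 0% = DMSO wells and 100% = 5 µM fulvestrant positive control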). Conditions: stronger effect = higher value, normalized: vehicle 0, fulvestrant 100.

The structures appear in SMILES notation. Results filed as inconclusive are left out. Calls of active or inactive are those of the source.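 Rule for the calls, unless noted: active = GFP signal, as percent of the solvent control, above the screen mean plus 3 SD, about 149; inconclusive = no reading because the compound's own fluorescence upset strain identification; inactive = the rest.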

Beta-2 adrenergic receptor (Homo sapiens), sequence (P07550 whole entry, looked up): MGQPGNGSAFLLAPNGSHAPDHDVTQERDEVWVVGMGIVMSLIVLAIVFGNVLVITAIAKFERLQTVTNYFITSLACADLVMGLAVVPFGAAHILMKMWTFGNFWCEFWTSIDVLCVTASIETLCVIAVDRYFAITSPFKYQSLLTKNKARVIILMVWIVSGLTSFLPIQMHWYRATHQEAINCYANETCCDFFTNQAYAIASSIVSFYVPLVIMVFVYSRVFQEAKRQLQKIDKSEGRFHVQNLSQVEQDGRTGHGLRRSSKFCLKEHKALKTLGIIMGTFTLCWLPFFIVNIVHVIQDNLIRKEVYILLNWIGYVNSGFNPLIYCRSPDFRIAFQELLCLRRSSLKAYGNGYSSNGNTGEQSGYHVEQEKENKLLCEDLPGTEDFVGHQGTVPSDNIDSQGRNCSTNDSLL
Integrin beta-1 (Homo sapiens) + Integrin alpha-4 (Homo sapiens), sequence (P05556 whole entry, looked up): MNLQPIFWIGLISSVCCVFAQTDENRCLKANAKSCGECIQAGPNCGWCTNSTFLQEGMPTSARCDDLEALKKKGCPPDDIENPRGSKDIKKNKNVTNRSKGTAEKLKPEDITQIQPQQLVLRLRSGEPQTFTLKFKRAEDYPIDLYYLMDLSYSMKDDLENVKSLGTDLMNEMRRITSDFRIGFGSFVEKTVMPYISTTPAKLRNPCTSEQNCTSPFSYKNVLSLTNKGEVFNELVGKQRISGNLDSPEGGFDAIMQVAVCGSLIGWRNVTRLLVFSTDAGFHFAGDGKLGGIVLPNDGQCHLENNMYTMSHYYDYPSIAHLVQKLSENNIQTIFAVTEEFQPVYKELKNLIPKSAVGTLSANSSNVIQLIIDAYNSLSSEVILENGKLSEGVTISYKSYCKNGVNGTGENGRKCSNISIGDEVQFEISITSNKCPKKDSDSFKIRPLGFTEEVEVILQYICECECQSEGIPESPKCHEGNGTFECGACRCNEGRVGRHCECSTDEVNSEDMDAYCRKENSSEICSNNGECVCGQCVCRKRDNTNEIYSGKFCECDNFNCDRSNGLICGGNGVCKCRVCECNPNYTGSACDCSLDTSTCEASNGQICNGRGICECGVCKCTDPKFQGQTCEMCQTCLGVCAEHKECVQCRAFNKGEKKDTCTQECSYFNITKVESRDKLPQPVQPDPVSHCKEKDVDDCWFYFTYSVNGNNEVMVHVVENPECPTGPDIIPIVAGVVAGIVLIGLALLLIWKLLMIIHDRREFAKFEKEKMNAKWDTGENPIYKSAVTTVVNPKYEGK
Integrin beta-1 (Homo sapiens) + Integrin alpha-4 (Homo sapiens), sequence (P13612 whole entry, looked up): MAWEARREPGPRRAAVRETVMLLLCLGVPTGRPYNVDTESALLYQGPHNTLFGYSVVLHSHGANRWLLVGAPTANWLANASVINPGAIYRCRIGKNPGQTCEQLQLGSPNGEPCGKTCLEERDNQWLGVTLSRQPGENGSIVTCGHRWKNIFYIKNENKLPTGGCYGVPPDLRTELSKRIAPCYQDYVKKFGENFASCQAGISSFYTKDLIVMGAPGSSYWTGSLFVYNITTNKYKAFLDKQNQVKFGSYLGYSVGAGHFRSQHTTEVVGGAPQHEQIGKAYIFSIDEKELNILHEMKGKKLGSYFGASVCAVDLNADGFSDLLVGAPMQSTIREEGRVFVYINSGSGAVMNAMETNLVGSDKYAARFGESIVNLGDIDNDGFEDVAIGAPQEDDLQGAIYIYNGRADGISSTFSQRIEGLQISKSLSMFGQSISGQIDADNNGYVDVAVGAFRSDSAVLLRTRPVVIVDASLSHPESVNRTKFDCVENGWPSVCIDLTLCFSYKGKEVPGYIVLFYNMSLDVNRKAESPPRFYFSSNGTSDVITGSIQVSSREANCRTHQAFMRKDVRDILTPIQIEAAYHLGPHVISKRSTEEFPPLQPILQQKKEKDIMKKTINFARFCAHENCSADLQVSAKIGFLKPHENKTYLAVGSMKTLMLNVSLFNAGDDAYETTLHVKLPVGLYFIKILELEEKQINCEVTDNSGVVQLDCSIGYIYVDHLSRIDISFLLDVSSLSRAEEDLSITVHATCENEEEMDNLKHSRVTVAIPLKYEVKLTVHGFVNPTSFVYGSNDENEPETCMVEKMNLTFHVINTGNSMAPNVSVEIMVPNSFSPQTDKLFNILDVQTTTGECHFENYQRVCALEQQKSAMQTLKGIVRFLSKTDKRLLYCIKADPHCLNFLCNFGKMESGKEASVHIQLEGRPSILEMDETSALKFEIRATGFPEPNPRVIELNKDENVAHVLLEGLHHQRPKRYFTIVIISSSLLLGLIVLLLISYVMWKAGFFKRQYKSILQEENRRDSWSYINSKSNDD
ATP-binding cassette sub-family B member 6 (Homo sapiens), sequence (Q9NP58 whole entry, looked up): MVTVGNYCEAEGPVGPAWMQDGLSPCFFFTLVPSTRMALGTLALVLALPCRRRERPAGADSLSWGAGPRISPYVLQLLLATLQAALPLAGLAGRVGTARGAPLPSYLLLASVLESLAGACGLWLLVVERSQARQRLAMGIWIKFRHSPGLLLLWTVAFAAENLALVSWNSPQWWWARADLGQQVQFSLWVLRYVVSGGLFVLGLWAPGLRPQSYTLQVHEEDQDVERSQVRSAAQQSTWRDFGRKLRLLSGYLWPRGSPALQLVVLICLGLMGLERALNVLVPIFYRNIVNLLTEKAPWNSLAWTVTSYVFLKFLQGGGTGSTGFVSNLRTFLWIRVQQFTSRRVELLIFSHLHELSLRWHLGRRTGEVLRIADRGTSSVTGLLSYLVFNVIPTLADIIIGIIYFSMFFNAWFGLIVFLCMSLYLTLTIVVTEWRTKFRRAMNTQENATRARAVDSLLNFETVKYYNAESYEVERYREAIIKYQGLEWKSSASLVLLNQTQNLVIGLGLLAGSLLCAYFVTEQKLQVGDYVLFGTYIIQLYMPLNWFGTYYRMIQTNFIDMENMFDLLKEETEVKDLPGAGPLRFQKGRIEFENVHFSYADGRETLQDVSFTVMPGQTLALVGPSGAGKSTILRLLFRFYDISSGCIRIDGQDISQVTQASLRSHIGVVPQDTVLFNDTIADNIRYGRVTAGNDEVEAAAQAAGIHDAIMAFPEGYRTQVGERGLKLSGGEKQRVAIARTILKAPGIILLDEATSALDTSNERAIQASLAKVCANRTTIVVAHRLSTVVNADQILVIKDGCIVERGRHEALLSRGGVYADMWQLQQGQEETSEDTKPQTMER
AP-2 complex subunit beta (Homo sapiens), sequence (P63010 whole entry, looked up, the tested form may be a part, one chain of several): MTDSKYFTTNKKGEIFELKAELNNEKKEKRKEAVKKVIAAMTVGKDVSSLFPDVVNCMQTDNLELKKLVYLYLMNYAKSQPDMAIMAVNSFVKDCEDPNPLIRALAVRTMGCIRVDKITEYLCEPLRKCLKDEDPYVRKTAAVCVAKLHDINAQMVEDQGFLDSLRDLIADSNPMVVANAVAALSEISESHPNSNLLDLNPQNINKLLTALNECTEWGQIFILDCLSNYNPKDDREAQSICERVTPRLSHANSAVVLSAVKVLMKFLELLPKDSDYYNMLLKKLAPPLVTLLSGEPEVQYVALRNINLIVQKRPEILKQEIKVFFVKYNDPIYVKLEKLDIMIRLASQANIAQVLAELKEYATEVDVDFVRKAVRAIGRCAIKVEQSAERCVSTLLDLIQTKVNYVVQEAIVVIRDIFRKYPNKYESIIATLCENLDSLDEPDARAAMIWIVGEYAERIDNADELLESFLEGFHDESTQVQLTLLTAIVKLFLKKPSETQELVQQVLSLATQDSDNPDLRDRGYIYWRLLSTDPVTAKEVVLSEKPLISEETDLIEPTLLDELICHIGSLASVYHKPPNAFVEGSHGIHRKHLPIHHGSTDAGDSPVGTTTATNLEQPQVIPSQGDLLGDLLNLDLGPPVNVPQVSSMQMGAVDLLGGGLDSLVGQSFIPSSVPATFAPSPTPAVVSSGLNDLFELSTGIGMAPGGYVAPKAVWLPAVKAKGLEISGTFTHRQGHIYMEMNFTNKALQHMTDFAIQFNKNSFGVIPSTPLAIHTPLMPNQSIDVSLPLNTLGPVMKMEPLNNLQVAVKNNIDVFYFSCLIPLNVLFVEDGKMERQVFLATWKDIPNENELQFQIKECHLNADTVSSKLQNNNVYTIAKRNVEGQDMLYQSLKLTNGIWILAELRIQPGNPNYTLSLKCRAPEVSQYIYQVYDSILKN
Beta-adrenergic receptor kinase 1 (Homo sapiens), sequence (P25098 whole entry, looked up): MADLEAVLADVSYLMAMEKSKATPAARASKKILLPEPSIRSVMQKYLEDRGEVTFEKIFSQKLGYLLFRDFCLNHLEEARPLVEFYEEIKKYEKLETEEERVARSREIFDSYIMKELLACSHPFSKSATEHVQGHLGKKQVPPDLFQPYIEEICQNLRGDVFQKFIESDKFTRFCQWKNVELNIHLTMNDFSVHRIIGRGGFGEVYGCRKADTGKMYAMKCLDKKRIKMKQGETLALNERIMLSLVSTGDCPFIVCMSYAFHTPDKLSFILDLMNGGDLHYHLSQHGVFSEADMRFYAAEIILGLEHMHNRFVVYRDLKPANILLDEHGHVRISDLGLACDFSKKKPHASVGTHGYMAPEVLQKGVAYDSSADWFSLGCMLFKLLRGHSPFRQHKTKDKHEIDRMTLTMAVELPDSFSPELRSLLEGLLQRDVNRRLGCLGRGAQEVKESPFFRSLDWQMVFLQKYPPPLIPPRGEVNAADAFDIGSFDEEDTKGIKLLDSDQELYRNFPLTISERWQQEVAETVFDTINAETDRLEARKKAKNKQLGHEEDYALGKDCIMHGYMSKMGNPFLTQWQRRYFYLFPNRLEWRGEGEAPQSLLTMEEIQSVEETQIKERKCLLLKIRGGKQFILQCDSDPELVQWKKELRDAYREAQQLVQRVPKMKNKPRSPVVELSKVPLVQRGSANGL

Regarding `Cc1nnc(SCC2=C(C(=O)O)N3C(=O)[C@@H](NC(=O)Cn4cnnn4)[C@H]3SC2)s1`, the percent of DMSO control GFP in assay [1] was 100% (inactive). In addition, the GFP response vs DMSO in assay [2] was 104% (inactive); in assay [4] it was 114% (inactive). Moreover, the percent response of DMSO control in [3] was 100% (inactive). In addition, in assay [5], the GFP response, % of DMSO is 112% (inactive). This compound displayed a double positive events in assay [6] of 61.6%. Besides, in assay [6], the vesicle binding response was 282% (inactive). The inhibition (commonly the relative decrease from the control value, in per cent) is 15.9% (inactive) in assay [7], 6.15% (inactive) in assay [11] and 1% (inactive) in [15]. For the same compound, in [8], the superoxide response (% of plate) is 98.1% (inactive). Further, the aptamer binding inhibition in [9] is -1% (inactive). For the same compound, the response is -26.4% (inactive) in [10] and -5.74% (inactive) in assay [12]. For the same compound, the binding (% of control) in [13] is 93.4% (inactive). Besides, in assay [14], the efflux inhibition (fraction of control) is -0.13 (inactive). In addition, the differentiation response in assay [16] was -7.94% (inactive).

In the case of `FC(F)(F)c1ccc(-c2noc(CN3CCCN(C4CCCCC4)CC3)n2)cc1`, in [1], the percent of DMSO control GFP is 100% (inactive). The GFP response vs DMSO was 105% (inactive) in [2] and 93.3% (inactive) in assay [4]. For the same compound, the percent response of DMSO control in [3] is 101% (inactive). The GFP response, % of DMSO in [5] is 101% (inactive). In [6], the double positive events is 62.5%. Besides, the vesicle binding response in [6] is 5350% (inactive). Also, the inhibition was -7.72% (inactive) in assay [7], -10.2% (inactive) in assay [11] and -11% (inactive) in assay [15]. In addition, in [8], the superoxide response (% of plate) is 89.3% (inactive). The aptamer binding inhibition in [9] was -12% (inactive). The values for the response in assay [10] and in [12] were -4.45% (inactive) and 3.31% (inactive), respectively. For the same compound, the binding (% of control) in [13] was 103% (inactive). Further, the efflux inhibition (fraction of control) in [14] is -0.14 (inactive). The differentiation response in assay [16] was 33.5% (inactive).

Turning to `COc1cc(C)nc(-n2nc(C)cc2OC)n1`, the percent of DMSO control GFP in assay [1] is 101% (inactive). Besides, the GFP response vs DMSO in [2] is 103% (inactive); in assay [4], 92.7% (inactive). Also, the percent response of DMSO control in assay [3] was 96.6% (inactive). In addition, the GFP response, % of DMSO in [5] is 102% (inactive). The same compound gave a double positive events in assay [6] of 61.8%. Further, the vesicle binding response in assay [6] is 5320% (inactive). The inhibition in assay [7] is -12.9% (inactive); in [11] it was 2.91% (inactive); in [15], 2% (inactive). Besides, the superoxide response (% of plate) in [8] was 88.7% (inactive). Besides, the aptamer binding inhibition in assay [9] is 1% (inactive). Also, the figures for the response in assay [10] and in [12] were -8.04% (inactive) and 48.8% (active), respectively. Also, the binding (% of control) in assay [13] was 95.9% (inactive). The efflux inhibition (fraction of control) in assay [14] is 0.02 (inactive). Moreover, the differentiation response in assay [16] was 8.06% (inactive).

Take `CCc1nc(N)nc(N)c1-c1ccc(Cl)cc1`: the percent of DMSO control GFP in [1] was 92.2% (inactive). In addition, the GFP response vs DMSO in assay [2] is 112% (inactive); in assay [4], 70.4% (inactive). The percent response of DMSO control in [3] was 102% (inactive). Further, the GFP response, % of DMSO in [5] is 101% (inactive). The compound also gave a double positive events in [6] of 65.6%. Also, the vesicle binding response in assay [6] is 209% (inactive). Besides, the figures for the inhibition in [7], in assay [11] and in assay [15] were 5.49% (inactive), 1.62% (inactive) and 10% (inactive), respectively. Further, the superoxide response (% of plate) in assay [8] is 87.5% (inactive). Moreover, the aptamer binding inhibition in assay [9] is 0% (inactive). Besides, the response in assay [10] is -2.3% (inactive); in [12], 1.08% (inactive). The binding (% of control) in [13] was 137% (inactive). Further, the efflux inhibition (fraction of control) in assay [14] was 0.23 (inactive). Moreover, in assay [16], the differentiation response is -3.28% (inactive).
